Screens deposited in PubChem BioAssay by NMMLSC.
Bcl-B Bim block: disrupts Bim peptide binding to human Bcl-B; inhibition, % at 10 µM; hit rate 0.073% among 190,000; AID 951; bead-based flow cytometry
Bcl-W Bim block: human Bim-Bcl-W interaction inhibition. Q92843. bead-based flow cytometry, Bim peptide-Bcl-W binding. inhibition, % at 10 µM. hit rate 0.02% among 190,000. AID 952;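 also: higher means less fluorescent Bim peptide bound to Bcl-W beads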
Bfl-1 Bim block: disrupts Bim binding to human Bfl-1; Q16548; Bead-based flow cytometry, Bim-Bfl-1 binding inhibition; inhibition, % at 10 µM; hit rate 0.12% among 190,000; AID 1008
Target sequence (Q16548 whole entry, looked up): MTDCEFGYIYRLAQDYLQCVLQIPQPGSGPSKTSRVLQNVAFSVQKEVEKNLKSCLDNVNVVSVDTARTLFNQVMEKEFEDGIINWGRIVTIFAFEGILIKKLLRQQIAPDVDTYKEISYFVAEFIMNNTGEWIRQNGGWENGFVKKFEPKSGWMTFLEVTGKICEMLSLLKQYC
Bcl-XL Bim block: inhibitors of Bim-Bcl-XL interaction, human. Q07817. Bim peptide-Bcl-XL binding, bead flow cytometry, fluorescence. inhibition, % at 10 µM. hit rate 0.04% among 190,000
Target sequence (Q07817 whole entry, looked up): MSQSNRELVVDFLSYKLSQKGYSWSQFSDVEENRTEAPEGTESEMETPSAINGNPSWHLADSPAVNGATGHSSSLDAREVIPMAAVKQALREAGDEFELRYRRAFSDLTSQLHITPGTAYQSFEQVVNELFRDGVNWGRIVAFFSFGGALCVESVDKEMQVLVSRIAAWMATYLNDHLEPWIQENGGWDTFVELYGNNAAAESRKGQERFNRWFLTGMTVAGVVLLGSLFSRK
Bim-Bcl-2: human Bim-Bcl-2 interaction inhibition; P10415; Bead-based flow cytometry, Bim peptide-Bcl-2 binding; hit rate 0.06% among 190,000; inhibition, % at 10 µM; in the data active = inhibition above about 40%
Numbers stand for hits; n = inactive; x = no result given. Only some compounds are listed: those with a hit (about 0.2% of all), similar ones and a draw of the others. Rule as the data show it, unless noted: active = inhibition above about 40%.

SMILES	Bcl-B Bim block	Bcl-W Bim block	Bfl-1 Bim block	Bcl-XL Bim block	Bim-Bcl-2
CN(C)c1ccc(NC2=C(Cl)C(=O)c3ccccc3C2=O)cc1	n	48	71	n	n
CNc1ccc(Br)cc(C(=O)/C=C/c2ccc(OC)cc2)c1=O	n	n	n	n	n
COC(=O)c1sc(NC(=S)NC(=O)c2ccccc2C)nc1C	n	n	n	n	n
CNc1ccc(Br)cc(C(=O)/C=C/c2cc(OC)ccc2OC)c1=O	n	n	42	n	n
O=C(c1cccc(N2C(=O)C3CC=CCC3C2=O)c1)N1CCCc2ccccc21 (stereo not given)	n	n	n	n	n
CCOC(=O)C1CCCN(c2ncnc3c2cnn3-c2cccc(C)c2)C1 (stereo not given)	n	n	47	46	n
COC(=O)c1[nH]c2ccccc2c1NC(=O)c1ccccc1[N+](=O)[O-]	44	n	n	n	n
c1ccc(Nc2cccc(Nc3ccccc3)n2)cc1	n	47	68	n	n
COc1ccc(Nc2nc(-c3c(C)nc4ncccn34)cs2)cc1	n	n	n	n	n
COc1ccc(COC(=O)NNC(=O)c2ccccc2Cl)cc1	83	n	66	n	83
COc1ccc(CCCC(=O)N/N=C/c2ccccc2OC)cc1	n	n	n	n	n
Cc1cc2n(c1)CCn1c(C)ccc1-2	40	n	n	n	n
CCN1/C(=C/c2ccc3cc(C)cc(C)c3[n+]2CC)Sc2cc(C)ccc21	n	n	45	n	n
CCOc1cc2c(C#N)c(N3CCNCC3)nc(N)c2c(N)n1	53	n	n	n	n
CC1CC1C(=O)OCC(=O)Nc1ccc2[nH]c(=O)[nH]c2c1 (stereo not given)	n	n	n	n	n
Cc1cccc(-n2c(CNC(=O)c3ccc(S(=O)(=O)N(C)C)cc3)nnc2SCC(=O)Nc2ccc(F)cc2)c1	n	n	n	n	n
CCOC(=O)N1C=CC=C[C@@H]2[C@@H](N3C(=O)c4ccccc4C3=O)C(=O)N21	n	n	n	n	n
CCCCc1ccc(-n2c(Cc3cccs3)n[nH]c2=S)cc1	n	n	n	n	n
CCN(CC)C(=O)C1CCCN(c2ncnc3c2cnn3-c2cccc(C)c2)C1 (stereo not given)	n	n	n	n	n
Cc1nc2ncccn2c1-c1csc(Nc2ccccc2)n1	n	n	n	44	n
CCOC(=O)C1CCN(C(=S)Nc2ccc(CC)cc2)CC1	n	n	n	n	n
Cc1ccc(NC(=O)NCc2ccccn2)cc1	n	n	n	n	n
CCOc1cc(S(=O)(=O)Nc2ccccn2)ccc1F	x	n	x	n	89
COC(=O)c1c(NC(=O)COc2ncnc3ccccc23)sc(C)c1C	55	n	n	n	n
O=[N+]([O-])c1ccc(CN2C=NS(=O)(=O)c3ccccc32)cc1	n	n	n	n	n
SMILES	Bcl-B Bim block	Bcl-W Bim block	Bfl-1 Bim block	Bcl-XL Bim block	Bim-Bcl-2
O=C(NCc1ccc(F)cc1)c1ccc(Br)o1	n	n	n	n	n
Cc1ccc(C)c(NC(=O)C(=O)NCc2ccccn2)c1	n	n	49	46	n
Cc1nonc1NC(=O)CSc1nnc(-c2ccoc2C)n1C	n	n	44	43	n
COc1ccc(/C=C/C(=O)NC(=S)Nc2cc([N+](=O)[O-])ccc2O)cc1OC	n	n	n	n	n
CC(C)c1ccccc1NC(=S)NCCCn1ccnc1	n	n	n	n	n
O=C(O)/C=C/C(=O)NNC(=O)c1ccc(Br)cc1	n	n	n	41	n
COc1ccc(CC(=O)OCC(=O)NCc2ccccc2Cl)cc1	n	n	n	n	n
CC(NCc1ccc(-c2ccccc2)cc1)C(O)c1ccccc1 (stereo not given)	n	n	n	40	n
CSc1n[nH]c2nc3c(c(=O)n12)C1(CCCC1)Cc1ccccc1-3	n	n	44	40	n
Cc1ccc(CN2CCN(Cc3cccn3-c3nccs3)CC2CCO)cc1 (stereo not given)	n	n	n	n	n
O=C1c2ccccc2C(=O)c2cc(S(=O)(=O)Nc3ccccc3)ccc21	41	n	n	n	n
Cc1ccc(S(=O)(=O)/N=C2/C=C(Sc3ncn[nH]3)C(=O)c3ccccc32)cc1	n	n	62	n	n
Cc1cc(N/C(=N/S(=O)(=O)c2ccc(F)cc2)c2ccccc2)n(-c2ccccc2)n1	n	n	n	n	n
Cc1nc2scc(-c3ccccc3)c2c(=O)n1N=C1C=CC(=O)C=C1	n	n	40	n	n
CNC(=S)N(Cc1cccs1)Cc1cc2ccc(OC)cc2[nH]c1=O	n	n	47	n	n
Cc1ccc(S(=O)(=O)/N=C2/C=C(Sc3ncn[nH]3)C(=O)c3ccccc32)c(C)c1	n	n	69	n	n
CCOC(=O)C1(CCCc2ccccc2)CCN(C(=O)C2CCCO2)CC1 (stereo not given)	n	n	n	n	n
O=C(/C=C/NNC(=O)c1ccccc1)c1ccc(Br)cc1	n	n	n	n	n
CCn1c(C)nc2cc(C(=O)N/N=C/c3cccc(OC)c3O)ccc21	n	n	n	n	n
CCOC(=O)C(C(=O)OCC)c1cc(Br)c2noc3c2c1C(=O)c1ccccc1-3	n	43	43	n	n
COc1ccc2cc(CN(CCc3ccccc3)Cc3nnnn3CC3CCCO3)c(=O)[nH]c2c1 (stereo not given)	n	n	44	42	n
Cc1ccc(N(CC(=O)Nc2ccccc2-c2ccccc2)S(=O)(=O)c2ccccc2)c(C)c1	n	n	n	n	n
O=C(NN=C1CCC(c2ccccc2)CC1)c1cc2c(s1)CCCC2 (stereo not given)	n	n	n	n	n
Cc1ccc(C)c(-n2c(SCC(=O)Nc3nonc3C)nnc2-c2ccoc2C)c1	n	n	n	n	n
CNC1=C([N+](=O)[O-])CC([N+](=O)[O-])=C(N2CCNCC2)N1C	n	n	n	n	n
SMILES	Bcl-B Bim block	Bcl-W Bim block	Bfl-1 Bim block	Bcl-XL Bim block	Bim-Bcl-2
O=C(C1CCC(Cn2c(=S)[nH]c3ccccc3c2=O)CC1)N1CCN(c2ccccn2)CC1 (stereo not given)	52	n	n	n	n
CCOc1ccccc1Nc1nnc(SC(C)C(=O)Nc2nc(-c3ccccc3)cs2)s1 (stereo not given)	n	n	n	n	n
Cc1cc(N/C(=N/S(=O)(=O)c2cc(F)ccc2F)c2ccccc2)n(-c2ccccc2)n1	66	n	n	n	50
CCCC1=[N+](CC)CCn2c(C)ccc21	n	n	n	n	n
CC(O)CNCc1ccc(-c2ccccc2)cc1 (stereo not given)	n	n	n	n	n
CC(C)(C)C1CCC(=NNC(=O)c2cc3c(s2)CCCC3)CC1 (stereo not given)	n	41	44	43	n
COc1ccc2[nH]c(=O)c(CN(Cc3cccs3)C(=S)Nc3ccccc3)cc2c1	n	n	n	n	n
CCN1/C(=C\c2ccc3cc(C)ccc3[n+]2CC)Sc2cc(C)c(C)cc21	n	n	n	n	n
O=C(C1CCC(Cn2c(=S)[nH]c3ccccc3c2=O)CC1)N1CCOCC1 (stereo not given)	n	n	n	n	n
CCOc1cc(S(=O)(=O)Nc2ccc(Cl)cn2)ccc1F	n	n	n	n	n
